# Active and inactive are the calls of the source. The calls were made as follows: active = hit-call score of the fitted dose curve at least 0.9, where 1 is the maximum; inactive = score below 0.9.
# Assay: ATG_GRE_CIS: Attagene CIS-FACTORIAL HepG2 Assay for human Glucocorticoid Response Elements (GRE) (AID 2282947)
# Details: HepG2 GRE cis-reporter, Attagene multiplex mRNA; AC50: actives raise or lower the signal unless noted; outcome: actives raise or lower the signal unless noted
# Procedure: ATG_CIS is a cell-based, multiplexed-readout assay that uses HepG2, a human liver cell line, with measurements taken at 24 hours after chemical dosing in a 24-well plate.ATG_GRE_CIS is one of 52 assay component(s) measured or calculated from the ATG_CIS assay. It is designed to make measurements of mRNA induction, a form of inducible reporter, as detected with fluorescence intensity signals by Reverse transcription polymerase chain reaction (RT-PCR) and Capillary electrophoresis technology.Data from the assay component ATG_GRE_CIS was analyzed into 1 assay endpoint. This assay endpoint, ATG_GRE_CIS, was analyzed with bidirectional fitting relative to DMSO as the negative control and baseline of activity. Using a type of inducible reporter, measures of mRNA for gain or loss-of-signal activity can be used to understand the reporter gene at the transcription factor-level as they relate to the gene NR3C1. Furthermore, this assay endpoint can be referred to as a primary readout, because this assay has produced multiple assay endpoints where this one serves a reporter gene function. To generalize the intended target to other relatable targets, this assay endpoint is annotated to the nuclear receptor intended target family, where the subfamily is steroidal.
# Human liver HepG2 cells are transiently transfected with multiple reporter transcription units (MRTUs) in 6-well plates using FuGene 6 reagent (Roche; 3 ml FuGene/1 mg DNA). The MRTU constructs are regulated by a cis-regulating element (promoter). […] A major difference between the CIS and TRANS system is that in CIS activities of endogenous TFs are measured, whereas the TRANS assay evaluates changes in activities of exogenous, chimeric NR-Gal4 proteins. […] At the end of 24 hour incubation, total RNA was isolated using TriZol reagent (Invitrogen). The isolated RNA is then reverse-transcribed using oligo(dT) primer and Mo-MLV reverse transcriptase (Invitrogen) with DNAse I (Ambion) treatment for 30 min. The one-tenth of the produced cDNA was amplified by PCR using Taq DNA polymerase (Invitrogen) and two reporter sequence-specific primers. The PCR products were fluorescently labeled by primer extension with 6-arboxyfluorescein (6-FAM) 5'-labeled reporter sequence-specific primer (2 min at 95 C, 20 s at 68 C and 10 min at 72 C) and these products were digested with 5U of HpaI (New England Biolabs) for 2h at 37 C. The fragments were purified using Qiaquick PCR columns (Qiagen), analyzed on an ABI 3130xL genetic analyzer (Applied Biosystems) with peak positions identified by using a set of X-rhodamine (ROX)-labeled MapMarker1000 molecular weight standards (BioVentures). The raw capillary electrophoresis data was processed using Attagraph software (Attagene).
SMILES,AC50,outcome
O=C(CCCN1CCC(O)(c2ccc(Cl)cc2)CC1)c1ccc(F)cc1,52 µM (active),–
O=CC(F)(F)C(F)(F)C(F)(F)C(F)F,–,inactive
O=C1c2ccc(O)c(O)c2C(=O)c2c(O)ccc(O)c21,–,inactive
c1cc2cccc3c4cccc5cccc(c(c1)c23)c54,–,inactive
FC(F)(F)C(F)(F)C(F)(F)Br,–,inactive
CN(C)c1ccc(C(=C2C=CC(=[N+](C)C)C=C2)c2ccccc2)cc1,–,inactive
CCCCCCCC(OC)OC,–,inactive
O=C(O)C(=O)O,–,inactive
C=CC(=O)OCCC(F)(F)C(F)(F)C(F)(F)C(F)(F)C(F)(F)C(F)(F)C(F)(F)C(F)(F)F,–,inactive
CC1=CC(=O)c2ccccc2C1=O,–,inactive
CC1=NN(c2ccccc2)C(=O)C1,–,inactive
NC(C(F)(F)F)C(F)(F)F,–,inactive
CCCCCCc1ccc(N)cc1,–,inactive
CCCCCCC(C)(C)C(=O)O,–,inactive
CCO[Si](C)(C)OCC,–,inactive
Nc1cc(Cl)c(-c2cc(Cl)c(N)cc2Cl)cc1Cl,–,inactive
O=C(c1ccccc1)c1ccccc1,–,inactive
O=C(O)CCC(F)(F)C(F)(F)C(F)(F)C(F)(F)C(F)(F)C(F)(F)F,–,inactive
Cc1cc(Cc2cc(C)cc(C(C)(C)C)c2O)c(O)c(C(C)(C)C)c1,–,inactive
NNC(=O)CCCCC(=O)NN,–,inactive

SMILES,AC50,outcome
Brc1ccc(Oc2ccc(Br)cc2Br)cc1,–,inactive
FC(F)=C(F)C(F)(F)C(F)(F)C(F)(F)C(F)F,–,inactive
CCCCCCCCCCCCCCCC(=O)OC,–,inactive
CCCCCCOC(=O)c1ccc(O)cc1,–,inactive
C=COC(=O)C(C)(C)CCCCCC,–,inactive
O=S(=O)(O)c1ccccc1,–,inactive
C=CC(=C)CC/C=C(\C)CCC=C(C)C,–,inactive
c1cnc2c(c1)ccc1cccnc12,–,inactive
O=S(=O)(c1ccc(OCc2ccccc2)cc1)c1ccccc1O,42.4 µM (active),–
O=C(Nc1cccc([N+](=O)[O-])c1)c1cc2ccccc2cc1O,–,inactive
CCCCC(CC)C(=O)OCCOCCOCCOCCOC(=O)C(CC)CCCC (stereo not given),–,inactive
CCCCC=O,–,inactive
Cc1ccccc1OCC(=O)O,–,inactive
CC=O,–,inactive
CCCCCc1ccc(O)cc1,–,inactive
CCCCCCCCC(C)=O,–,inactive
CCCCCCCCCC=CCC1CC(=O)OC1=O (stereo not given),–,inactive
O=C(O)CN(CCCN(CC(=O)O)CC(=O)O)CC(=O)O,–,inactive
CC(O)COc1ccccc1 (stereo not given),–,inactive
CCCCN(C)C,–,inactive

# — PubChem BioAssay (EPA / NIEHS)
